# Assay outcomes deposited in PubChem by National Center for Advancing Translational Sciences (NCATS).
# Sfp PPTase inh: Sfp phosphopantetheinyl transferase inhibition; AID 1490; hit rate 3.5% among 310,000; Q9F4F7; Biochemical Sfp PPTase activity, qHTS; Potency, µM, for inactives: largest response in the series, negative = inhibition, usual class: inhibitors;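 further: the enzyme is Sfp with the accession as filed and its product quenches rhodamine fluorescence; potency means the concentration at half of the fitted maximal effect; 0% = enzyme reaction without inhibitor and -100% = no enzyme wells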
#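 Compounds were incubated with enzyme (final 15 nM) for 15 min at room temperature before substrate addition started the reaction. Fluorescence at 525 nm excitation, 598 nm emission was recorded immediately and after 30 minutes.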
# Tau ThT inhib: tau fibrillization inhibition (ThT binding). recombinant tau K18 P301L, heparin-induced fibrillization, ThT fluorescence. Potency, µM (doses to about 57.4 µM), for the others: at the highest dose activity, negative = inhibition, usual class: inhibitors. hit rate 2.1% among 270,000; further: potency means the concentration at half of the fitted maximal effect; nearly all actives have a fitted effect of over 55% in size
# Target sequence (P10636 561-689 P618L limits assumed): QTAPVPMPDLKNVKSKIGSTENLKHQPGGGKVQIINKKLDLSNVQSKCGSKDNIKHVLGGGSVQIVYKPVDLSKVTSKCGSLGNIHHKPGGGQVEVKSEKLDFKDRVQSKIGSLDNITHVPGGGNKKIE
#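 Recombinant human tau K18 fragment […] carrying P301L, 15 uM unlabeled plus 0.24 uM Alexa 594-labeled, was fibrillized with 20 uM heparin in 100 mM sodium acetate pH 7 for 6 hr at 37 C; 30 uM ThT fluorescence read after 1 hr.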
# Coupling enz: coupling enzyme interference in Giardia aldolase counter-screen. activity change, negative = inhibition, % at 58.2 µM, hits read low. AID 2472. hit rate 0.67% among 290,000. coupling enzyme system counterscreen, AmpLite Red fluorescence; in the data active means activity change below about -30%
#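 Fluorescence at 525 nm excitation and 598 nm emission measured inhibition of the coupled detection system without aldolase. Compounds (at 57.5 uM final) were preincubated 10 min at room temperature with coupling enzyme reagent before a 20 min substrate/AmpLite Red step.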
# Tau fluor counter: counter-screen for tau fibril formation inhibitors. tau K18 P301L Alexa594 fluorescence, heparin fibrillization. Potency, µM (top dose mostly 57.7 µM), for inactives: at the top dose activity change, negative = decrease. hit rate 0.93% among 280,000. AID 1463; further: potency means the concentration at half of the fitted maximal effect; nearly all actives have a fitted effect of over 55% in size
#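 Human tau K18 P301L (15 uM unlabeled, 0.24 uM Alexa 594-labeled) in 100 mM sodium acetate pH 7 with 20 uM heparin, 6 hr at 37 C. ThT 30 uM added, 1 hr ambient; Alexa 594 FP and total fluorescence read at 555/632 nm.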
# Tau fibril FP: blocks human tau fibril formation measured by polarization; K18 P301L tau heparin fibrillization, Alexa594 FP, 6 h; P10636; hit rate 0.39% among 280,000; AID 1468; Potency, µM (top dose mostly 57.7 µM), for inactives: at the top dose activity, negative = inhibition, most hits filed as inhibitors; further: potency means the concentration at half of the fitted maximal effect; nearly all actives have a fitted effect of over 55% in size
#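 Human K18 P301L fragment (15 uM unlabeled plus 0.24 uM Alexa 594-labeled) in 100 mM sodium acetate pH 7 with compound, aggregation induced by 20 uM heparin for 6 hr at 37 C. ThT (30 uM) added for 1 hr, then Alexa 594 FP read.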
# KDM4E inh: JMJD2E (human) inhibition | B2RXH2 | JMJD2E catalytic domain, FDH-coupled NADH fluorescence (FDH is formaldehyde dehydrogenase) | Potency, µM (highest dose often 57.1 µM), for inactives: at the highest dose activity change, negative = inhibition, actives largely listed as inhibitors | hit rate 1.6% among 230,000 | AID 2147; active means well fitted inhibition curve with a large enough effect, not every such curve was filed as active; inconclusive means small, poorly fitted or top-dose-only effect, or another doubt; inactive means no such curve, though single readings can be large or run the other way;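 further: potency means the concentration at half of the fitted maximal effect; 0% = wells with enzyme and -100% = buffer wells without enzyme; nearly all actives have a fitted effect of over 50% in size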
# Target sequence (B2RXH2 1-337 limits assumed): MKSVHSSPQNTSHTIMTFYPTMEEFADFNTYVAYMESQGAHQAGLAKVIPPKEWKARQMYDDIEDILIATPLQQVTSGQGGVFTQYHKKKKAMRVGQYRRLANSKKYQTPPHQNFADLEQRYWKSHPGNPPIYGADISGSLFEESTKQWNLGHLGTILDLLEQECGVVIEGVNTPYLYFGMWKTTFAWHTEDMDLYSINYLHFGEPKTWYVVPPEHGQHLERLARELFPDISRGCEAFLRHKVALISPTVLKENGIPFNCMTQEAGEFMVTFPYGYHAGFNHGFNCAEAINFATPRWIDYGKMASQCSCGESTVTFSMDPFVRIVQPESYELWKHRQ
# * marks the source's active call; other numbers are inactive results; ? = inconclusive; / = not tested or not shown; [ ] = dose if it differs, or a comment. A selection: hits, their analogues and other compounds. The true share with any hit is near 5.3%. Unless noted, the call rests on the fitted dose curve; in most records, active means well fitted curve in the direction sought with a large enough effect; inconclusive means small, poorly fitted or top-dose-only effect, or another doubt; inactive means no such curve, though single readings can be large; an effect the other way counts as inactive or inconclusive. Unless noted, on the % scale 0 is the no-effect control and ±100 the full control effect.
SMILES,Sfp PPTase inh,Tau ThT inhib,Coupling enz,Tau fluor counter,Tau fibril FP,KDM4E inh
C=C1[C@@H]2C[C@]3(C(CC2=O)[C@]24C5C[C@H]3[C@H]2N(CC)C[C@]5(C)CC[C@@H]4O)[C@@H]1O (stereo not given in full),20%,/,0,/,/,/
COC1C(O)C(C)O[C@H](OC2CC[C@@]3(C=O)C4CC[C@]5(C)C(C6=CC(=O)OC6)CC[C@@]5(O)C4CC[C@@H]3C2)C1O (stereo not given in full),0%,-1%,10,-1%,2%,0%
COc1cccc2c1C13CC[N+]4(CC5CC5)CO[C@]1(CCC(=O)C3)C4C2,21%,-3%,/,-3%,-5%,/
O=C1NC(=O)N(Cc2ccccc2)C(=O)/C1=C\c1ccco1,-29%,?,5,-4%,-5%,-13%
O=c1[nH]c(=O)n(Cc2ccco2)c(O)c1C=NCc1ccco1,25µM*,?,-1,-3%,-11%,-15%
COC(=O)[C@@]1(O)C[C@@H]2O[C@@]1(C)n1c3ccccc3c3c4c(c5c6ccccc6n2c5c31)C(=O)NC4,-3%,/,-1,/,/,/
Cc1ccc(-n2c(O)c(C=NCc3ccco3)c(=O)[nH]c2=S)cc1C,20µM*,?,-2,4%,-9%,?
COc1ccc(CN2CCN(C(=O)Cc3ccccc3)CC2)cc1Br,89µM*,/,-2,/,/,/
Cc1cccc(N2C(=O)/C(=C/c3ccc(N4CCN(C)CC4)o3)C(=O)NC2=S)c1C,63µM*,2%,-24,0%,-3%,2%
Cc1ccc(N2C(=O)NC(=O)/C(=C/c3ccoc3)C2=O)cc1,25µM*,/,2,-14%,-12%,?
C=C1C(=O)O[C@@H]2C[C@@H](C)[C@H]3C=CC(=O)[C@]3(O)C[C@@H]12,12%,16µM*,-2,-4%,?,8%
S=c1[nH]nc(-c2ccco2)n1Cc1ccccc1,23%,-3%,-6,-1%,7%,?
C=C1CC[C@H](O)C/C1=C/C=C1\CCC[C@]2(C)[C@@H]([C@H](C)CCCC(C)C)CC[C@@H]12,17%,22µM*,1,-22%,?,/
O=C1C(Cl)=C(Cl)C(=O)C(Cl)=C1Cl,-85%,1.4µM*,-65*,14µM*[quencher],1.4µM*,?
CCN1C[C@]2(C)CC[C@H](O)[C@@]34C5C[C@@H]6[C@@H](OC)C[C@@](O)(C5[C@H]6O)[C@@H](CC23)[C@@H]14 (stereo not given in full),18%,-4%,4,-2%,-4%,1%
Cc1cc(/C=C2\C(=O)NC(=O)N(c3ccccc3F)C2=O)c(C)n1-c1cc(C(=O)O)cc(C(=O)O)c1,-18%,/,11,/,/,/
CC(C)CCCC(C)C1CCC2C3=CC[C@@H]4CC(O)CC[C@@]4(C)C3CC[C@]21C (stereo not given in full),-13%,?,0,-5%,-4%,-2%
CCOc1cc(CN2CCN(C(=O)Cc3ccccc3)CC2)ccc1OC,-13%,/,-1,/,/,/
O=c1[nH]c(=O)n(Cc2ccccc2)c(O)c1C=Nc1ccc(CN2CCOCC2)cc1,56µM*,1%,0,6%,-1%,?
S=c1[nH]nc(C2CC2)n1Cc1ccccc1,56µM*,5%,-7,-2%,?,-4%
CCCCCC[C@H]1C(=O)O[C@H](C)[C@H](NC(=O)c2cccc(NC=O)c2O)C(=O)O[C@@H](C)[C@H]1OC(=O)CC(C)C,12%,/,4,/,/,?
COc1cc(/C=C2/C(=O)NC(=O)N(c3ccc(C)cc3)C2=O)cc(OC)c1OC,50µM*,-21%,0,-6%,-6%,?
Cc1ccccc1N1C(=O)NC(=O)/C(=C\c2cc(Br)c(N3CCOCC3)o2)C1=O,-17%,16µM*,3,-19%,?,-8%
CCc1c(C)nc(N)nc1N1N=C1SCC(N)=O,0%,-8%,0,-8%,-10%,1%
COc1cc(/C=C2\C(=O)NC(=O)N(c3ccc(C)cc3)C2=O)cc(OC)c1O,35µM*,?,-29,-17%,-17%,?
SMILES,Sfp PPTase inh,Tau ThT inhib,Coupling enz,Tau fluor counter,Tau fibril FP,KDM4E inh
OC[C@@H]1[C@@H](O)[C@H](O)[C@H]2[C@@H](O)CCN21,0%,/,1,/,/,/
CCc1c(C)nc(N)nc1N1N=C1SC(C(C)=O)C(C)=O,?,18µM*,-1,-20%,?,?
c1ccc(C(OC2CCCN(CCc3ccc4c(c3)OCO4)C2)c2ccccc2)cc1 (stereo not given),?,/,1,/,/,/
O=C(NC1CN2CCC1CC2)c1ccc(-c2ccc([N+](=O)[O-])cc2)o1 (stereo not given),56µM*,3%,1,-2%,0%,-2%
CCOc1ccc(-c2cn3c(n2)sc2cc(C(=O)N4CCCC(C)C4)ccc23)cc1 (stereo not given),/,?,/,-24%,-3%,/
COc1ccc(/C=C2/C(=O)NC(=O)N(c3ccc(C)c(C)c3)C2=O)cc1CN1C(=O)c2ccccc2C1=O,40µM*,?,7,-5%,4%,-9%
O=C(O)C1Sc2[nH]c(=O)sc2C2c3cc(Cl)ccc3OC(=O)C12 (stereo not given),50µM*,22µM*,-4,?,-14%,14µM*
CCCCC(=O)N/N=C/c1c(O)n(Cc2ccco2)c(=O)[nH]c1=O,-24%,-16%,3,-6%,-4%,25µM*
CCNC(=O)[C@H]1O[C@@H](n2cnc3c(N)ncnc32)[C@H](O)[C@H]1O,/,4%,/,3%,5%,3%
Cc1csc(B(O)O)c1,41%,-10%,0,-2%,0%,15%
COc1ccc(C2CC(c3c(O)n(C4CCCCC4)c(=O)[nH]c3=O)=Nc3ccccc3S2)cc1 (stereo not given),/,?,/,-20%,7%,/
C#CCN1C(C)=C(C(=O)CCO)[C@@H](c2cccc(-n3oo3)c2)C(C(=O)OC)=C1C,-12%,-19%,-1,-28%,-2%,-3%
CC1CC(C)C(=O)[C@H](C(O)CC2CC(=O)NC(=O)C2)C1 (stereo not given in full),21%,-14%,4,-9%,-6%,3%
Cc1ccccc1N1C(=O)/C(=C/c2ccco2)C(=O)NC1=S,20µM*,/,-1,/,/,/
COCc1cc(C)c(C#N)c(=S)[nH]1,10µM*,-13%,-3,-5%,-3%,0%
O=C1NC(=S)N(c2ccccc2F)C(=O)/C1=C\c1cccs1,11µM*,?,0,5%,11%,-6%
O=c1[nH]c(=S)n(-c2ccccc2F)c(O)c1C=NCc1ccco1,-10%,-10%,0,-4%,-2%,-9%
